Values joined by “and” are separate entries in the source; they are usually repeats but may differ in a detail not shown here. Identical values can stand only once. The campaign covered roughly 5,500 compounds. About 2,000 (36%) were called active. Not shown: some 18% with an inconclusive outcome. Cut-off read from the data, not from the text of the source: active = normalized growth mostly below about 0.91 (no sharp cut-off); inconclusive = no clear call, values can overlap the other calls; inactive = mostly above about 0.92. The list shows a part of the results.
Assay: chemical genetic growth profiling, strain panel (AID 1159580);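 note: tested at 20 µM; growth read once vehicle control cultures reached saturation at 30 °C; 1 = growth at the plate median or of vehicle wells; lower values mean less growth of the strain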
Conditions: S. cerevisiae deletion strains, growth OD

Measured: normalized growth

CO[C@H]1/C=C/O[C@@]2(C)Oc3c(C)c(O)c4c(O)c(c(/C=N/N5CCN(C)CC5)c(O)c4c3C2=O)NC(=O)/C(C)=C\C=C\C(C)[C@H](O)[C@@H](C)[C@@H](O)[C@@H](C)[C@@H](OC(C)=O)[C@@H]1C (some centres not stated)
active: locus YDR137W, strain rgp1, hits give low values 0.803
inactive: locus YAL013W, strain DEP1, hits give low values 1 | locus YAL021C, strain ccr4, hits give low values 1.01 | locus YAL026C, strain drs2, hits give low values 1.02 | locus YAL030W, strain snc1, hits give low values 1.02 | locus YBL061C, strain skt5, hits give low values 1.03 | locus YBR009C, strain hhf1, hits give low values 1.02 | locus YBR021W, strain FUR4, hits give low values 0.998 | locus YBR023C, strain chs3, hits give low values 1.03 | locus YBR171W, strain sec66, hits give low values 1.03 | locus YBR229C, strain ROT2, hits give low values 1 | locus YBR231C, strain swc5, hits give low values 1.03 | locus YBR279W, strain paf1, hits give low values 1 | locus YCL011C, strain gbp2, hits give low values 1.02 | locus YCL016C, strain dcc1, hits give low values 1.01 | locus YCL029C, strain bik1, hits give low values 1.02 | locus YCL061C, strain MRC1, hits give low values 1.02 | locus YCL069W, strain vba3, hits give low values 1.03 | locus YCR088W, strain abp1, hits give low values 1.03 | locus YDL005C, strain med2, hits give low values 1.02 | locus YDL035C, strain GPR1, hits give low values 0.996 | locus YDL040C, strain nat1, hits give low values 1.02 | locus YDL074C, strain BRE1, hits give low values 1.04 | locus YDL101C, strain DUN1, hits give low values 1.03 | locus YDL185W, strain tfp1, hits give low values 1.01 | locus YDL192W, strain arf1, hits give low values 1.02 | locus YDR001C, strain nth1, hits give low values 1.02 | locus YDR069C, strain doa4, hits give low values 1.01 | locus YDR101C, strain arx1, hits give low values 1.01 | locus YDR159W, strain sac3, hits give low values 1.03 | locus YDR162C, strain NBP2, hits give low values 1.01 | locus YDR195W, strain ref2 1.09 | locus YDR297W, strain sur2, hits give low values 1.01 | locus YDR318W, strain mcm21, hits give low values 1.01 | locus YDR334W, strain swr1, hits give low values 1.02 | locus YDR335W, strain msn5, hits give low values 1.03 | locus YDR388W, hits give low values 1.02 | locus YDR392W, strain spt3, hits give low values 0.957 | locus YDR502C, strain sam2, hits give low values 1.01 | locus YEL003W, strain gim4, hits give low values 0.995 | locus YEL037C, strain rad23, hits give low values 1.02 | locus YEL061C, strain CIN8 (second series), hits give low values 1.02 | locus YEL061C, strain CIN8, hits give low values 1.01 | locus YER015W, strain faa2, hits give low values 1.03 | locus YER016W, strain bim1, hits give low values 1.02 | locus YER110C, hits give low values 1.03 | locus YER111C, strain swi4, hits give low values 1.03 | locus YER155C, strain BEM2 (second series), hits give low values 1.02 | locus YER155C, strain BEM2, hits give low values 1 | locus YER167W, strain BCK2, hits give low values 0.996 | locus YFR010W, strain ubp6, hits give low values 1.02 | locus YGL078C, strain dbp3, hits give low values 1.01 | locus YGL086W, strain mad1, hits give low values 1.02 | locus YGL167C, strain pmr1, hits give low values 1.02 | locus YGL173C, strain kem1, hits give low values 1.03 | locus YGL227W, strain vid30, hits give low values 1.04 | locus YGL240W, strain doc1, hits give low values 1.03 | locus YGL248W, strain PDE1, hits give low values 1.03 | locus YGL253W, strain hxk2, hits give low values 1.02 | locus YGR135W, strain pre9, hits give low values 1.02 | locus YGR252W, strain gcn5, hits give low values 1 | locus YHR013C, strain ard1, hits give low values 1.05 | locus YHR027C, strain rpn1, hits give low values 1.02 | locus YHR030C, strain SLT2, hits give low values 1.01 and 1.08 | locus YHR079C, strain IRE1 (second series), hits give low values 1.02 | locus YHR079C, strain IRE1, hits give low values 1.05 | locus YHR094C, strain hxt1, hits give low values 1.01 | locus YHR129C, strain ARP1, hits give low values 1.01 | locus YHR142W, strain chs7, hits give low values 1.06 | locus YHR200W, strain rpn10, hits give low values 1.02 | locus YIL066C, strain RNR3, hits give low values 1.01 | locus YIL073C, strain SPO22, hits give low values 1.04 | locus YIL125W, strain kgd1, hits give low values 1.03 | locus YIR030C, strain dcg1, hits give low values 1.02 | locus YJL092W, strain hpr5, hits give low values 1.02 | locus YJL095W, strain BCK1 (second series), hits give low values 1.02 | locus YJL095W, strain BCK1, hits give low values 1.04 and 1.03 | locus YJL115W, strain asf1, hits give low values 1.01 | locus YJL129C, strain trk1, hits give low values 1 | locus YJL134W, strain LCB3, hits give low values 1.01 | locus YJL154C, strain vps35, hits give low values 1.04 | locus YJL164C, strain tpk1, hits give low values 1.03 | locus YJL166W, strain qcr8, hits give low values 1.02 | locus YJL168C, strain set2, hits give low values 1.02 | locus YJL187C, strain SWE1 (second series), hits give low values 1.03 | locus YJL187C, strain SWE1, hits give low values 1.02 | locus YJR043C, strain POL32, hits give low values 0.998 | locus YJR066W, strain TOR1, hits give low values 1 | locus YKL009W, strain mrt4, hits give low values 1.02 | locus YKL068W, hits give low values 1.01 | locus YKL085W, strain MDH1 (second series), hits give low values 1.01 | locus YKL085W, strain MDH1, hits give low values 1.01 | locus YKL160W, strain elf1, hits give low values 1.02 | locus YKR001C, strain vps1, hits give low values 1.02 | locus YKR026C, strain gcn3, hits give low values 1.03 | locus YKR091W, strain srl3, hits give low values 1.02 | locus YLL001W, strain dnm1, hits give low values 1.02 | locus YLL026W, hits give low values 1.01 | locus YLL041C, strain sdh2, hits give low values 1.02 | locus YLR027C, strain aat2, hits give low values 1.02 | locus YLR039C, strain RIC1, hits give low values 1.02 | locus YLR058C, strain SHM2, hits give low values 1.02 | locus YLR102C, strain apc9, hits give low values 1.02 | locus YLR113W, strain HOG1, hits give low values 1.05 | locus YLR221C, strain rsa3, hits give low values 1 | locus YLR258W, strain gsy2, hits give low values 1.02 | locus YLR262C, strain YPT6 (second series), hits give low values 0.982 | locus YLR262C, strain YPT6, hits give low values 1.05 | locus YLR268W, strain sec22, hits give low values 1.03 | locus YLR320W, strain mms22, hits give low values 1.01 | locus YLR330W, strain CHS5, hits give low values 1.01 | locus YLR342W, strain FKS1 (second series), hits give low values 0.98 | locus YLR342W, strain FKS1, hits give low values 1.02 | locus YLR357W, strain rsc2, hits give low values 1.03 | locus YLR370C, strain arc18, hits give low values 1.02 | locus YLR371W, strain rom2, hits give low values 1.02 | locus YLR384C, strain iki3, hits give low values 1.02 | locus YLR418C, strain cdc73, hits give low values 1.02 | locus YML016C, strain PPZ1, hits give low values 1.01 | locus YML032C, strain rad52, hits give low values 1.02 | locus YML120C, strain ndi1, hits give low values 1.01 | locus YML124C, strain tub3, hits give low values 1.03 | locus YMR058W, strain fet3, hits give low values 1.03 | locus YMR078C, strain ctf18, hits give low values 1.02 | locus YMR125W, strain sto1, hits give low values 1.04 | locus YMR129W, hits give low values 1.02 | locus YMR205C, strain PFK2, hits give low values 1.01 | locus YMR223W, strain ubp8, hits give low values 1.02 | locus YMR231W, strain pep5, hits give low values 1.02 | locus YMR307W, strain GAS1, hits give low values 0.927 | locus YNL067W, strain RPL9B, hits give low values 1.04 | locus YNL071W, strain lat1, hits give low values 1.02 | locus YNL153C, strain GIM3, hits give low values 1.02 | locus YNL183C, strain NPR1, hits give low values 1.01 | locus YNL209W, strain ssb2, hits give low values 1.02 | locus YNL233W, strain BNI4, hits give low values 1.02 | locus YNL248C, strain rpa49, hits give low values 1.02 | locus YNL250W, strain rad50, hits give low values 1.01 | locus YNL271C, strain bni1, hits give low values 1.02 | locus YNL298W, strain CLA4, hits give low values 1.03 | locus YNL307C, strain MCK1, hits give low values 1.02 | locus YNL322C, strain KRE1 (second series), hits give low values 1.01 | locus YNR049C, strain mso1, hits give low values 1.03 | locus YNR052C, strain pop2, hits give low values 1.02 | locus YOL006C, strain TOP1, hits give low values 1.11 | locus YOL012C, strain htz1 1.35 | locus YOL147C, strain pex11, hits give low values 1.02 | locus YOR001W, strain rrp6, hits give low values 1.01 | locus YOR061W, strain CKA2, hits give low values 1.01 | locus YOR069W, strain VPS5, hits give low values 1.01 | locus YOR070C, strain gyp1, hits give low values 1.03 | locus YOR080W, strain dia2, hits give low values 1.03 | locus YOR083W, strain WHI5, hits give low values 1.02 | locus YOR106W, strain vam3, hits give low values 1.03 | locus YOR136W, strain idh2, hits give low values 1.02 | locus YOR144C, strain elg1, hits give low values 1.02 | locus YOR184W, strain ser1, hits give low values 1.02 | locus YOR231W, strain MKK1, hits give low values 1.02 | locus YOR265W, strain rbl2, hits give low values 1.04 | locus YOR270C, strain vph1, hits give low values 0.999 | locus YOR290C, strain snf2, hits give low values 1.01 | locus YOR316C, strain cot1, hits give low values 1.01 | locus YPL051W, strain arl3, hits give low values 1.03 | locus YPL078C, strain atp4, hits give low values 1.01 | locus YPL106C, strain sse1, hits give low values 1 | locus YPL240C, strain hsp82, hits give low values 1.02 | locus YPL256C, strain CLN2, hits give low values 1.06 | locus YPR119W, strain clb2, hits give low values 1.02 | locus YPR141C, strain kar3, hits give low values 1.02 | locus YPR163C, strain tif3, hits give low values 1.01 | locus YPR167C, strain met16, hits give low values 1.03 | strain wtn01, hits give low values 1

Source: PubChem BioAssay AID1159580 (chemical genetic matrix, 2015)
